TDP1 cell CPT: DT40-hTDP1 cell growth loss with CPT. chicken DT40 Tdp1-/-;hTDP1 cells + 20 nM CPT, ATP luminescence, 48 h. Potency, µM (series often up to 46.2 µM), without a hit: top-dose activity change, negative = growth inhibition, most hits filed as inhibitors. 420,000 tested, 12% active. AID 686979; also: potency is read from the fitted curve at half-maximal effect; nearly all actives have a fitted effect of over 55% in size
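Cell growth measured by CellTiter-Glo luminescence after a minimum 48 h, 37 C compound exposure with 20 nM CPT in Tdp1-knockout DT40 cells stably expressing hTDP1, seeded 400/well; qHTS titration format.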
IL-1B inflam inh: blocks inflammasome-driven IL-1 beta release. THP-1 LPS/ATP IL-1B secretion, AlphaLISA, 16 h; hits give low values. activity change, % at 57.5 µM. 360,000 tested, 4.7% active. AID 743279; in the data active = activity change below about -50%; inconclusive = mostly about -30% to -49%
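Secreted IL-1B measured by AlphaLISA bead assay after 16 h compound exposure of THP-1 cells; compounds (final up to 57.5 uM) added 1 h before LPS (250 ng/mL) and ATP (1.25 mM) stimulation; lower signal means less secretion.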
DT40 TDP1 no CPT: qHTS for Inhibitors of human tyrosyl-DNA phosphodiesterase 1 (TDP1): qHTS in cells in absence of CPT. DT40 Tdp1-/- hTDP1 cells, no CPT, ATP luminescence, 48 h. Potency, µM (series often up to 46.2 µM), inactives show at the top dose activity change, negative = growth inhibition, hits mostly inhibitors. 420,000 tested, 15% active; also: potency is read from the fitted curve at half-maximal effect; nearly all actives have a fitted effect of over 55% in size
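Luminescent ATP content (CellTiter-Glo) served as the growth readout. Knockout chicken DT40 cells expressing human TDP1 were exposed to compounds without camptothecin for a minimum 48 hr at 37 °C.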
HT1080NT lethal: kills 2HG-producing HT-1080-NT fibrosarcoma cells; HT-1080-NT fibrosarcoma viability, CellTiter-Glo ATP luminescence, 48 h; Potency, µM (top dose mostly 46.1 µM), for the others: at the top dose activity, negative = less viability, most hits filed as cytotoxic; 360,000 tested, 1.6% active; AID 686970;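 also: NT is the 2HG producing partner of a matched IDH1 knockdown line; potency is read from the fitted curve at half-maximal effect; 0% = DMSO-treated cells and -100% = media-only wells without cells; nearly all actives have a fitted effect of over 55% in size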
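Luminescent CellTiter-Glo readout after 48 hours of compound exposure at 37 degrees C defined viability of HT-1080-NT cells. Activity was normalized to DMSO wells and cell-free media wells; concentration-response curves were fitted and assigned curve classes.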
HT1080 IDH1KD tx: HT-1080 IDH1 knockdown cell toxicity (counter line); HT-1080 IDH1 knockdown viability, ATP luminescence, 48 h; Potency, µM (titrated, usually from 46.1 µM), inactives show at the top dose activity, negative = toxicity, actives largely listed as cytotoxic; 360,000 tested, 2% active; AID 686971;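 also: potency is read from the fitted curve at half-maximal effect; 0% = DMSO wells and -100% = cell-free medium wells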
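Viability of IDH1-knockdown HT-1080 fibrosarcoma cells was assessed by CellTiter-Glo after 48 h at 37 °C with titrated compound; concentration-effect curves were classified by fit quality and response size.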
Numbers without * were called inactive; ? = inconclusive; . = not tested or not shown; [ ] = remark or other dose. Sampled rows, rich in hits. Any-hit rate of the full collection: about 19%. Unless noted, calls follow the shape of the dose curve; as a rule, active = well fitted curve in the direction sought with a large enough effect; inconclusive = small, poorly fitted or top-dose-only effect, or another doubt; inactive = no such curve, though single readings can be large; an effect the other way counts as inactive or inconclusive. Unless noted, % is scaled to controls: 0 for no effect and ±100 for the full control effect.

SMILES | TDP1 cell CPT | IL-1B inflam inh | DT40 TDP1 no CPT | HT1080NT lethal | HT1080 IDH1KD tx
COc1ccc(-c2ccc3c(N)c(C(=O)NCc4ccc(Cl)cc4)sc3n2)cc1 | ? | . | 14.6µM* | . | .
CC(=O)c1cccc(NC(=O)c2sc3nc4n(c(=O)c3c2C)CCCC4)c1 | ? | -16.1 | -4.6% | 9.5% | 11.8%
Clc1ccc(CN2CCC(Cc3ccccc3)CC2)cc1 | -29.5% | -96.1* | ? | 1.4% | -15.0%
CCc1ccc(-n2c(=S)sc3c(=O)n(-c4ccccc4C)c(SCC(=O)O)nc32)cc1 | 4.6% | 42.7 | 28.2% | -4.9% | -2.9%
COc1ccc(C(=O)/C=C/C(=O)N(CC(=O)NC2CCCCC2)Cc2ccccc2)c(O)c1 | 1.46µM* | -99.6* | 2.06µM* | 3.66µM* | 3.66µM*
CCN(CC)c1ccc(NC(=O)CN2CCN(S(=O)(=O)c3cc(Cl)ccc3OC)CC2)cc1 | ? | -29.2 | 16.4µM* | ? | ?
CC(=O)C1=CCC(c2cccc(Cl)c2)N(S(=O)(=O)c2ccc(C)cc2)C1 (centres undefined) | 14.6µM* | -85.1* | 10.3µM* | ? | 14.6µM*
N#CCCN(CCC#N)C(=O)C1c2ccccc2Oc2ccccc21 | 29.3% | -1.8 | 3.9% | 3.9% | 4.5%
CC(=O)OCc1c(C(F)(F)F)nn(C)c1Sc1ccccc1 | -6.8% | 11.3 | -2.6% | -0.6% | -0.3%
COCCn1c(SCC(=O)NC(=O)NC2CCCCC2)nc2ccccc2c1=O | ? | -4.9 | 14.6µM* | -3.2%[9.24 µM] | -0.6%
O=C(N/N=C/c1cn(-c2ccccc2)nc1-c1ccc(F)cc1)c1ccc(Br)o1 | 20.6µM* | -55.9* | 23.1µM* | -4.1% | -11.8%
Cc1nc(Cl)sc1C(=O)Nc1cccc(Cl)c1C | ? | -96.0* | ? | 0.5% | -0.4%
N#Cc1c(-c2ccc(F)cc2)c(-c2ccc(F)cc2)nn(CCO)c1=O | 4.61µM* | 4.6 | 3.26µM* | 6.51µM* | 8.2µM*
O=C(O)C1CCC(C(=O)O)SS1 (centres undefined) | 9.4% | 36.0 | 8.3% | 6.2% | 6.3%
O=C(NCc1cccnc1)C1CC(c2ccc(Cl)c(Cl)c2)=NO1 (centres undefined) | ? | 33.7 | 20.6µM* | -23.8% | -29.6%
CC(=O)c1ccc2c(c1)OCCOCCOCCOCCO2 | 3.0% | 0.4 | -0.7% | 7.2% | 5.0%
COc1cc2nc(N(CCCN(C)C)C(=O)c3ccc(S(=O)(=O)N4CCc5ccccc54)cc3)sc2cc1OC | ? | -101.2* | 16.4µM* | ? | ?
Cc1ccc(S(=O)(=O)NN=CC=CC=NNS(=O)(=O)c2ccc(C)cc2)cc1 | ? | -3.9 | ? | 14.0% | 6.0%
O=C(Cc1csc(Nc2nc(=S)[nH]c3ccccc23)n1)NCc1cccc(Cl)c1 | ? | 18.9 | 18.4µM* | -13.2% | ?
O=C(NCc1ccco1)C1Cc2ccccc2CN1C(=O)c1ccco1 (centres undefined) | -3.9% | ? | ? | 10.9% | -1.1%
CCOc1ccc(NC(=O)CN2CCc3cc4c(cc3C2)OCCCO4)cc1OCC | ? | -2.3 | -10.9% | -0.9% | 20.0%
COc1cc(C2c3c(-c4cc(C)ccc4O)n[nH]c3C(=O)N2CCCO)ccc1OCCC(C)C (centres undefined) | ? | . | 29.1µM* | . | .
CN(C)Cc1c(C(=O)N/N=C/c2ccccc2OCc2c(F)cccc2Cl)nnn1-c1nonc1N | 4.11µM* | 40.5 | 5.17µM* | 11.6µM* | 8.2µM*
Cc1ccc(NC(=O)CCCn2c(=O)c3cccn3c3cccnc32)c(C)c1 | 8.9% | . | -5.6% | . | .
CCc1nnc(NC(=O)c2ccc(Br)o2)s1 | -1.7% | -13.5 | -1.2% | 8.7% | 9.6%
SMILES | TDP1 cell CPT | IL-1B inflam inh | DT40 TDP1 no CPT | HT1080NT lethal | HT1080 IDH1KD tx
C=CCNc1nc(Nc2ccccc2F)nc(OCC)n1 | ? | 0.1 | -26.3% | 1.4% | 2.4%
O=C1C2C3C=CC(C3)C2C(=O)N1c1ccccc1 (centres undefined) | -6.8% | -2.7 | -2.0% | 0.5% | -0.2%
CCN(CC)C(=O)CSc1nnc2nnc3cc(OC)ccc3n12 | -2.6% | 12.3 | -4.1% | 13µM* | ?
Cc1cc(NC(=O)CSc2nccn2-c2cccc(Cl)c2)no1 | -7.4% | 6.4 | -28.7% | 0.3% | 11.0%
Nc1nnnn1CC(=O)N/N=C/c1cc([N+](=O)[O-])ccc1Cl | 14.6µM* | 6.2 | 10.3µM* | -12.1% | 1.3%
CC(Cc1cccs1)NC(=S)Nc1ccc(Cl)c(Cl)c1 (centres undefined) | 20.6µM* | -95.3* | ? | ? | -25.3%
CC(=O)c1ccc(NC(=O)COC(=O)c2ccccc2N=Nc2ccc(N(C)C)cc2)cc1 | ? | ? | 20.6µM* | -0.9% | -1.7%
CCOC(=O)CC(=O)CSc1nc(-c2cccnc2)ccc1C#N | ? | -5.7 | 3.55µM* | 16.0% | 27.9%
CC(=O)c1ccc2c(c1)OCCOCCOc1ccccc1OCCOCCO2 | 18.4µM* | -15.0 | 23.1µM* | -15.2% | -4.1%
COc1ccc(CNC(=O)c2[nH]c(C)c(C(C)=O)c2C)cc1 | 9.2µM* | 46.1 | ? | -4.3% | -8.6%
CCC(CO)Oc1cc(NCc2cccc(O)c2)c2ncn(C(C)C)c2c1 (centres undefined) | 23.1µM* | 36.5 | ? | 15.5% | 16.3%
CN(Cc1ccc(C(C)(C)C)cc1)C(=O)c1ccc2c(=O)n3c(nc2c1)CCC3 | 20.6µM* | 7.6 | 20.6µM* | 6.9% | 1.8%

Source: PubChem BioAssay (National Center for Advancing Translational Sciences (NCATS))
